# Screening data as filed in PubChem BioAssay.
# SMN2 splice up – SMN2 splice variant enhancement; HEK293 SMN2-luciferase splicing reporter, luminescence, 30-36 h; Potency, µM (highest dose often 46.1 µM), inactives show at the top dose activity change, positive = activation, actives largely listed as activators; actives 2.8% (n = 210,000); AID 1458; note: % of control where 0% means no effect; nearly all actives have a fitted effect of over 55% in size
#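 qHTS luciferase splicing reporter: luminescence rises when SMN2 exon 7 is included in transfected HEK293 cells. Compound exposure lasted 30-36 h at 37C, with 4.5 mM final sodium butyrate as control, followed by a ONE-Glo read.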
# ELG1 repair inh – inhibitors of ELG1-dependent DNA repair in HEK293T cells; actives 2.3% (n = 330,000); Potency, µM (doses to about 46.1 µM), inactives show top-dose activity change, negative = inhibition, hits mostly inhibitors; HEK293T ELG1-luciferase reporter, luminescence, 16 h; DNA damage induced by 5-fluorouridine; note: % is set by controls: 0 for no effect and ±100 for the full control effect; nearly all actives have a fitted effect of over 55% in size
#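 Cells (2,000 per well) received 5-fluorouridine plus test compound or DMSO and were incubated 16 hr at 37 °C, 5% CO2. Luciferase activity was read by luminescence 30 min after ONE-Glo addition; signal suppression marked inhibition of damage-induced ELG1 function.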
# FLuc modulator – counter-screen for miR-21 project: firefly luciferase inhibitors or activators. AID 588342. P08659. Potency, µM (series often up to 57.5 µM), inactives show top-dose activity change, negative = inhibition, actives largely listed as inhibitors. actives 6.9% (n = 360,000). purified FLuc, Km substrates, luminescence inhibition;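 note: plate controls were vehicle for no effect and reference inhibitor for full effect; nearly all actives have a fitted effect of over 55% in size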
# Target sequence (P08659 whole entry, looked up): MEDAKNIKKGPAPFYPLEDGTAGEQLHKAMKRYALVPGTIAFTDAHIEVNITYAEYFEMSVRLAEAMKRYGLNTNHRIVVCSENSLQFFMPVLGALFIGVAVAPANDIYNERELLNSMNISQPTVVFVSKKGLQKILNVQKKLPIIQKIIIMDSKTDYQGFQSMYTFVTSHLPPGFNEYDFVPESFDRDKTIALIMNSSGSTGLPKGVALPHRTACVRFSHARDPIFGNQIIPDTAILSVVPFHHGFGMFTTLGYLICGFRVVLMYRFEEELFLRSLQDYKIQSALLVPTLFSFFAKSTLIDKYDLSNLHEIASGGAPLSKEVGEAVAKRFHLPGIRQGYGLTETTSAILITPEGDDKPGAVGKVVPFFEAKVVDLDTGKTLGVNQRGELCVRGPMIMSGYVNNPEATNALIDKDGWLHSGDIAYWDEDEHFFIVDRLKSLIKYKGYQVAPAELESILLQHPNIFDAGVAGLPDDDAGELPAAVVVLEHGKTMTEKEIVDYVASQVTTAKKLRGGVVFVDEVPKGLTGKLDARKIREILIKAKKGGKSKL
#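 Biochemical qHTS of compounds, final roughly 60 µM downward over six points, against 10 nM purified firefly luciferase using Km concentrations of substrates (10 uM D-luciferin, 10 uM ATP) in Tris acetate pH 7.5 buffer; luminescence output.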
# NPC1 promoter act – NPC1 promoter activation. Huh7 NPC1 promoter luciferase reporter, 24 h. Potency, µM (series often up to 9.22 µM), for the others: at the top dose activation, hits mostly activators. actives 2.4% (n = 320,000). AID 485313; note: % of control where 0% means no effect; nearly all actives have a fitted effect of over 60% in size
#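 Readout is luciferase luminescence, reflecting NPC1 promoter activation in stably transfected Huh7 cells after 24 h compound exposure at 37 °C in reduced-serum medium with 10% FBS.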
# ELG1 genotox – genotoxicity induction in ELG1-luciferase HEK293T cells; HEK293T ELG1-luciferase reporter, luminescence, 16 h; Potency, µM (highest dose often 46 µM), without a hit: at the highest dose activity change, positive = activation, most hits filed as activators; actives 1.3% (n = 330,000); note: % of control where 0% means no effect; nearly all actives have a fitted effect of over 60% in size
#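 Genotoxic stress is detected as increased luminescence from luciferase-tagged ELG1 in HEK293T cells, measured with ONE-Glo after a 16 hr treatment at 37 °C.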
# Rab9 promoter act – activates the Rab9 promoter | Potency, µM (series often up to 9.22 µM), for the others: at the highest dose activation, negative = inhibition, actives largely listed as activators | Huh7 Rab9 promoter-luciferase reporter, luminescence, 24 h | actives 2.8% (n = 320,000); note: % of control where 0% means no effect; nearly all actives have a fitted effect of over 60% in size
#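 Rab9 promoter-driven luciferase in stably transfected Huh7 cells; 1500 cells/well rested 2 h, exposed to compound in DMSO for 24 h at 37 °C, 5% CO2. Luminescence read 10 min after adding luciferase reagent at ambient temperature.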
# Numbers without * were called inactive; ? = inconclusive; nt = not tested or not shown; ! = not active in a repeat; [ ] = remark or other dose. This is a sample that favours compounds with a hit; in the whole collection about 9.2% have one here. Calls come from the whole dose curve; as a rule, active = well fitted curve in the direction sought with a large enough effect; inconclusive = small, poorly fitted or top-dose-only effect, or another doubt; inactive = no such curve, though single readings can be large; an effect the other way counts as inactive or inconclusive. Potency is the fitted concentration of half-maximal effect.
SMILES,SMN2 splice up,ELG1 repair inh,FLuc modulator,NPC1 promoter act,ELG1 genotox,Rab9 promoter act
Cc1cccc(C(=O)N[C@H](C(=O)Nc2nc3ccccc3[nH]2)C(C)C)c1,-28%,?,-1%,-17%,?,-19%
CCCCN(Cc1cc2cc(OC)ccc2[nH]c1=O)S(=O)(=O)c1ccc(C)cc1,nt,?,4%,-9%,-8%,-1%
CCOC(=O)C1=C(C)NC(SCC(=O)Nc2nc(C)cs2)=C(C#N)C1c1cccs1 (stereo not drawn),-28%,21µM*,-6%,4%,-2%,11%
O=C1CCCC/C1=C/Nc1ccc(C(=O)O)cc1,-27%,?,12µM*,25%,10%,?
COc1ccc(NC(=O)Nc2ccc3nccnc3c2)cc1,?,?,4.3µM*,3.2µM*,13%,0.4µM*
COCCN=C1Sc2nc3cc(C)c(C)cc3cc2CN1Cc1cccs1,nt,?,-7%,0%,3%,17%
O=C(Nn1cnnc1)c1cc(-c2cccc(Br)c2)nc2ccccc12,nt,?,0.85µM*,18%,?,24%
COc1ccccc1C(=O)NCC(=O)N/N=C/c1cc(Br)ccc1OCc1ccccc1,4%,7.3µM*,8%,1%,-15%,-4%
COc1cccc2[nH]c(C(=O)NC(C)c3ccccc3)cc12 (stereo not drawn),nt,-18%,-18%,-4%,-4%,-9%
CSc1ccc(CCNC(=O)c2ccc(-c3nc(COc4ccccc4)c(C)o3)cc2)cc1,nt,nt,1%,nt,nt,nt
Cc1ccccc1NC(=O)c1ccc(Cn2cc([N+](=O)[O-])cn2)o1,nt,10%,0%,-5%,0%,-1%
Cc1ccc(-c2nc(CSCC(=O)N3CCN(c4ccccn4)CC3)c(C)o2)cc1,-95%,10µM*,6%,0%,-8%,0%
O=c1oc(CCO)cc2ccc(-c3ccc4[nH]ccc4c3)cc12,nt,?,2.7µM*,?,15µM*,0%
O=C(O)c1ccc2c3c(cccc13)C(=O)N(c1ccccc1)C2=O,0%,-8%,3%,-3%,0%,-1%
CCOc1ccc(NC(=O)CSc2nc3c(c(=O)[nH]2)CCCC3)cc1,nt,nt,-2%,nt,nt,nt
Cc1cc(NC(=O)Nc2ccc(C)c(C)c2)no1,nt,?,13µM*,21%,?,?
Brc1ccc(-c2nnc(-c3ccc4c(c3)OCO4)o2)o1,11µM*,?,1.7µM*,2µM*,?,1µM*
CCc1ccccc1N1C(=O)N(C)c2ccccc2S1(=O)=O,nt,nt,-6%,nt,nt,nt
N#Cc1ccc(NC(=O)COCc2cc(-c3ccc(F)cc3)on2)cc1,-22%,nt,?,nt,nt,nt
O=C(Cc1c(F)cccc1Cl)Nc1cc(S(=O)(=O)N2CCCCC2)ccc1N1CCOCC1,nt,18µM*,-12%,-2%,-4%,2%
COc1ccc2nc(NC(=O)c3ccc4ncsc4c3)sc2c1,?,?,1.1µM*,2.8µM*,5.8µM*,1.8µM*
NC(=O)c1cc(S(=O)(=O)N2CCOCC2)ccc1Sc1ccccc1N,nt,3%,3%,1%,4%,-4%
Cc1ccc(-c2noc(C3CCN(C(=O)Nc4ccc(C#N)cc4)CC3)n2)o1,-46%,26µM*,-2%,1%,-9%,-5%
CCOC(=O)Cc1c(C)nc2c(-c3ccccc3)c(C)nn2c1C,-11%,-18%,21µM*,-2%,0%,0%
COC(=O)Nc1ccc(S(=O)(=O)N2CCCC(C(=O)Nc3cccnc3)C2)cc1 (stereo not drawn),12%,-24%,-2%,-3%,-6%,-3%
SMILES,SMN2 splice up,ELG1 repair inh,FLuc modulator,NPC1 promoter act,ELG1 genotox,Rab9 promoter act
c1ccc(-c2noc(C3CCCCC3)n2)nc1,11µM*,?,11µM*,?,6.5µM*,2.8µM*
COc1ccc(C2C(=O)c3ccccc3C2=O)cc1,4µM*!,?,5.4µM*,?,?,?
COc1ccccc1/C=C/c1nc(C#N)c(N(C)C)o1,10µM*,?,7.6µM*,?,21µM*,?
COC(=O)c1ccc(NC(=O)COC(=O)COc2cccc3c2OC(C)(C)C3)cc1,nt,?,-3%,1%,-1%,-3%
CC(=O)c1ccc(NC(=O)c2ccc(CNc3c(N4CCOCC4)c(=O)c3=O)cc2)cc1,nt,2%,12µM*,-2%,-2%,1%
COc1ccc(-c2cc3ccccc3cn2)cc1,nt,?,0.85µM*,0.63µM*,2.6µM*,0.63µM*
CC/C=C\C/C=C\C/C=C\C/C=C\C/C=C\C/C=C\CCC(N)=O,2%,nt,nt,nt,nt,nt
COc1ccc(N2CCN(C(=O)COC(=O)CCOc3ccc(C)cc3)CC2)cc1,nt,10%,-1%,0%,0%,0%
FC(F)Oc1ccc(/C=N/c2c(-c3ccc(OC(F)F)cc3)nc3n2CCS3)cc1,?,-28%,9.5µM*,-2%,2%,14%
CCC(=O)Oc1ccc2c(c1)O/C(=C\c1ccco1)C2=O,nt,?,3.4µM*,1%,9%,12%
CCCCN1C(=O)CN(C2CCCCCC2)C(=O)C1c1ccc(OC(C)C)c(OC)c1 (stereo not drawn),nt,nt,-6%,nt,nt,nt
COc1nc(C)ccc1-c1noc(-c2ccncc2)n1,14µM*,?,13µM*,?,?,?
N#Cc1cccc(CS(=O)(=O)c2ccccc2)c1,-3%,nt,nt,nt,nt,nt
O=C(c1cccc(Cl)c1)N1CCCc2ccccc21,nt,-19%,-2%,-3%,-4%,1%
COc1ccc(NC(=O)c2cc3ccc(O)cc3o/c2=N\O)cc1,nt,?,0.27µM*,?,?,28%
COc1cc(NC(=S)NC(=O)c2ccco2)ccc1NC(=O)C(C)C,18%,?,?,8%,9%,21%
COc1ccc(CNC(=O)C(c2ccco2)N(C(=O)Cc2cccs2)c2cccnc2)cc1 (stereo not drawn),nt,-17%,2%,9%,-9%,1%
CC(C)(C)NC(=O)c1cccc(NC(=O)c2ccc3c(c2)C(=O)N(C(C)(C)C)C3=O)c1,nt,?,11µM*,0%,0%,-4%
O=C(CN1C(=O)NC2(CCCC2)C1=O)Nc1ccc(F)c(Cl)c1,nt,8%,1%,0%,3%,-1%
O=C(OCC1OC(OC(=O)c2cc(O)c(O)c(OC(=O)c3cc(O)c(O)c(O)c3)c2)[C@@H](OC(=O)c2cc(O)c(O)c(OC(=O)c3cc(O)c(O)c(O)c3)c2)C(OC(=O)c2cc(O)c(O)c(OC(=O)c3cc(O)c(O)c(O)c3)c2)C1OC(=O)c1cc(O)c(O)c(OC(=O)c2cc(O)c(O)c(O)c2)c1)c1cc(O)c(O)c(OC(=O)c2cc(O)c(O)c(O)c2)c1 (stereo partly drawn),-97%,nt,nt,nt,nt,nt
CC(C)NC(=O)CSc1nc(N)c(-c2ccccc2)c(=O)[nH]1,5%,-8%,7%,-5%,5%,11%
CCN1CCN(c2ccc(NC(=O)c3cc4ccccc4cc3OC)cc2C)CC1,nt,?,8.5µM*,29%,?,?
Cc1cc(N/N=C/c2ccncc2)nc2ccccc12,14µM*,?,11µM*,?,?,2.8µM*
CC(C)(C)C1CCc2sc(-c3nnc(CCl)o3)cc2C1 (stereo not drawn),-24%,?,24µM*,-2%,5%,-1%
